Screens deposited in PubChem by National Center for Advancing Translational Sciences (NCATS).
Most compounds without a hit are left out; they make up all but 1.6% or so of the library.
gsp agonist: qHTS for Agonist of gsp, the Etiologic Mutation Responsible for Fibrous Dysplasia/McCune-Albright Syndrome: qHTS. gsp mutant cells, cAMP HTRF, 30 min. Potency, µM (top dose mostly 76.9 µM), usual class: activators. 0.13% of 340,000 active; active = well fitted activation curve with a large enough effect; inconclusive = small, poorly fitted or top-dose-only effect, or another doubt; inactive = no such curve, though single readings can be large or run the other way; cell line not stated here;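 also: phosphodiesterase inhibitor Ro 20-1724 added with compounds to block cAMP breakdown; nearly all actives have a fitted effect of over 60% in size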
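Cells in DMEM/10% FBS with G418 were pretreated with compounds in DMSO plus […] (300 uM stock) for 30 min at 37C. cAMP was measured by HTRF (cAMP-d2 plus anti-cAMP antibody-K) after 30 min at room temperature.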
ALOX12 inh: Primary qHTS assay for inhibitors of human arachidonate 12S-lipoxygenase (ALOX12): Round 2 | Polyunsaturated fatty acid lipoxygenase ALOX12 (Homo sapiens), P18054 | purified 12hLO, xylenol orange hydroperoxide absorbance | Potency, µM (doses to about 108 µM), actives largely listed as inhibitors | 1.1% of 580,000 active
Target sequence (P18054 whole entry, looked up): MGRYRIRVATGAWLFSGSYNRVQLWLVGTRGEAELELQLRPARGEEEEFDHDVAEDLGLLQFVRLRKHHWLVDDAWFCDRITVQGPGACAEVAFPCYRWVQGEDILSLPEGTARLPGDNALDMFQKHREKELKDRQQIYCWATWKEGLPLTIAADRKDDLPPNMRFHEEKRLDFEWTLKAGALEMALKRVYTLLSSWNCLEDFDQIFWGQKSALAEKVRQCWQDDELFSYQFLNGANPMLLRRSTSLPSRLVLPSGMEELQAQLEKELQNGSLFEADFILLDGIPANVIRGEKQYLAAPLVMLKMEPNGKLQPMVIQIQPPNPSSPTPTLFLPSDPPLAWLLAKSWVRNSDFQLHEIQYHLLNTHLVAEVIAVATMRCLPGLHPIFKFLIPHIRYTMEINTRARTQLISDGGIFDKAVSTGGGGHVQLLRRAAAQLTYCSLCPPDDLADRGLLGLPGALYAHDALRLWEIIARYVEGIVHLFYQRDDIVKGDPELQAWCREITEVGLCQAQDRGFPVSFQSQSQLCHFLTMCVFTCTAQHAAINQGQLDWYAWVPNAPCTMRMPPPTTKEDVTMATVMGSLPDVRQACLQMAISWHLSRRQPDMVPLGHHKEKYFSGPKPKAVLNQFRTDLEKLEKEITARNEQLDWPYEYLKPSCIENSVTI
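Purified human 12hLO (150 nM final) in 25 mM Hepes, 0.01% Triton X-100, pH 7.0 was preincubated 15 min at room temperature with compound. Then 40 uM arachidonic acid was added, 30 min. Hydroperoxide was read by Fe-XO absorbance ratio 573/405 nm.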
FUS yeast rescue: qHTS for Suppressors of FUS Proteinopathy: Primary screen using FUS-linked yeast assay; S. cerevisiae FUS-expressing, growth rescue, OD600, 24 h; Potency, µM (highest dose often 76.6 µM), usual class: activators; 0.24% of 390,000 active; AID 1347120, 2019; also: nearly all actives have a fitted effect of over 55% in size
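Restored growth of FUS-toxic S. cerevisiae, read as 600 nm absorbance after 24 h at 30C in galactose medium (starting OD 0.005). Controls CP55940 and DMSO.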
Mito fusion act: qHTS Assay for Small Molecule Inhibitors of Mitochondrial Division or Activators of Mitochondrial Fusion; S. cerevisiae fusion-defective mutant growth rescue, CellTiterGlo 48 h; Potency, µM (series often up to 46.1 µM), hits mostly activators; 0.23% of 320,000 active; AID 485298, 2010; also: nearly all actives have a fitted effect of over 45% in size
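S. cerevisiae fusion-defective temperature-sensitive mutants (e.g. fzo1-1, mgm1-5) grown 48 h at 37C in YPEG (ethanol/glycerol non-fermentable) medium with 23 nl compound per well; growth rescue read as CellTiterGlo luminescence.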
gsp antagonist: qHTS for Antagonists of gsp, the Etiologic Mutation Responsible for Fibrous Dysplasia/McCune-Albright Syndrome: qHTS | gsp-mutant cells, cAMP HTRF, 30 min | Potency, µM (titrated, usually from 76.9 µM), usual class: inhibitors | 0.4% of 340,000 active; calls by dose curve; cell line not stated here;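 also: intracellular cAMP measured with PDE inhibitor Ro 20-1724 present during compound exposure; nearly all actives have a fitted effect of over 65% in size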
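HTRF cAMP measurement after 30 min RT detection following 30 min, 37C compound treatment alongside […] (added as 300 uM solution) in G418-selected cells seeded at 2000/well and grown 16–24 h.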
Large screens that a line does not name were inactive; ! = a repeat was not active. Unless noted, calls follow the shape of the dose curve; as a rule, active = well fitted curve in the direction sought with a large enough effect; inconclusive = small, poorly fitted or top-dose-only effect, or another doubt; inactive = no such curve, though single readings can be large; an effect the other way counts as inactive or inconclusive.

CCCC(=O)OCc1ccccc1	none (no result: gsp agonist, FUS yeast rescue, Mito fusion act, gsp antagonist)
COc1cccc(C2C(C(=O)c3ccc(C)o3)=C(O)C(=O)N2c2cc(C)on2)c1 (stereo not given)	gsp agonist inconclusive, ALOX12 inh 50µM, FUS yeast rescue inconclusive
Cc1cccc(N(C)C(=O)CN(C)S(=O)(=O)c2ccc3[nH]c4c(c3c2)CCCC4)c1	ALOX12 inh inconclusive, FUS yeast rescue 31.6µM (no result: gsp agonist, Mito fusion act, gsp antagonist)
O=C(N/N=C1/CCc2ccccc21)C1CC1	none
C[C@@H](NC(=O)C1CC1)c1c(-c2ccc(F)cc2)noc1C(=O)O	ALOX12 inh 50.1µM (no result: gsp agonist, FUS yeast rescue, Mito fusion act, gsp antagonist)
COc1ccc(-c2cn3c(n2)CO[C@@H](CNCc2ccc(Cl)cc2)C3)cc1	ALOX12 inh 8.9µM (no result: gsp agonist, FUS yeast rescue, Mito fusion act, gsp antagonist)
CC(C)C(NC(=O)c1ccccc1)c1nnc(SCC(=O)c2ccc(F)cc2)n1C (stereo not given)	none (no result: gsp agonist, FUS yeast rescue, Mito fusion act, gsp antagonist)
CC(C)NC(=S)N/N=C1\CCCCc2ccccc21	ALOX12 inh 39.8µM
COC(=O)C1=C(C)NC(C)=C(C(=O)OC(C)(C)CN(C)CCC(c2ccccc2)c2ccccc2)C1c1cccc([N+](=O)[O-])c1 (stereo not given)	Mito fusion act 0.65µM (no result: gsp agonist, ALOX12 inh, FUS yeast rescue, gsp antagonist)
Cc1cc(=O)oc2cc(OCC(=O)NC(C)(C#N)C3CC3)ccc12 (stereo not given)	none (no result: gsp agonist, FUS yeast rescue, Mito fusion act, gsp antagonist)
Cc1cccc(C)c1-n1cccc1/C=C1/C(=N)N2C(=NC1=O)SN=C2S(C)(=O)=O	ALOX12 inh inconclusive, gsp antagonist inconclusive
COc1cc(CCC(=O)Nc2ccc(Br)c(C(F)(F)F)c2)cc(OC)c1OC	gsp antagonist 28.2µM
CCCCCCCCN1C(=O)[C@H](CC(=O)NCC2CCCCC2)C[C@@]2(C(=O)OCC)CCCC=C12	ALOX12 inh inconclusive (no result: gsp agonist, Mito fusion act, gsp antagonist)
CCN(CCCNC(=O)c1cc2cc3cc(C)ccc3nc2s1)c1cccc(C)c1	FUS yeast rescue 32µM (no result: gsp agonist, Mito fusion act, gsp antagonist)
CC1(C)CC(=O)C2=C(C1)NC(SCC(=O)Nc1ccccc1)=C(C#N)C21CCCCC1	none
COc1cccc(CNC(C)C(=O)Nc2ccc3c(c2)OCCO3)c1 (stereo not given)	ALOX12 inh inconclusive
Cc1ccc(NS(=O)(=O)c2ccc3[nH]c4c(c3c2)CCCC4)cc1N(C)C	ALOX12 inh inconclusive (no result: gsp agonist, Mito fusion act, gsp antagonist)
Cc1cc(C)nc(NCC(O)CNc2ccccc2Cl)n1 (stereo not given)	ALOX12 inh 40µM
CCNC(=S)NNC(=O)c1ccc(C(C)C)cc1	none (no result: gsp agonist, FUS yeast rescue, Mito fusion act, gsp antagonist)
COc1ccc(C2C(C(=O)C(C)(C)C)=C(O)C(=O)N2Cc2ccccc2)cc1 (stereo not given)	gsp agonist inconclusive (no result: FUS yeast rescue)
COc1cc(C#N)ccc1OCc1cc(C)cc(C)c1	none (no result: gsp agonist, FUS yeast rescue, Mito fusion act, gsp antagonist)
Cc1cn2c(=O)cc(CSc3ccccc3)nc2s1	none (no result: gsp agonist, FUS yeast rescue, Mito fusion act, gsp antagonist)
CCc1cccc(CC)c1NC(=O)COC(=O)c1ccc2ccccc2n1	ALOX12 inh 6.3µM (no result: gsp agonist, FUS yeast rescue, Mito fusion act, gsp antagonist)
COc1ccc(C2=C(O)C(=O)N(Cc3ccc(C)cc3)C2c2ccc(F)cc2)cc1 (stereo not given)	ALOX12 inh 18µM (no result: gsp agonist, FUS yeast rescue, Mito fusion act, gsp antagonist)
COc1ccc(C(=O)NC(=S)NNC(=O)c2ccccc2O)cc1	none
Fc1ccc(N/N=C/c2cccc(Br)c2)c(F)c1	ALOX12 inh 16µM (no result: gsp agonist, FUS yeast rescue, Mito fusion act, gsp antagonist)
COc1cc(C(=O)NC(=S)N2CCCCCC2)cc(OC)c1OC	none
Cc1ccc2[nH]c3c(N4CCN(Cc5ccccc5)CC4)ncnc3c2c1	gsp antagonist 16µM
C[n+]1c(-c2ccccc2)cc2c(=Cc3ccc([N+](=O)[O-])cc3)c3ccccc3n21	ALOX12 inh 16µM (no result: FUS yeast rescue, Mito fusion act)
COc1ccc2c(c1)CCC/C2=N\OC(=O)c1cc(Cl)ccc1OC	none (no result: gsp agonist, FUS yeast rescue, Mito fusion act, gsp antagonist)
COC(=O)c1sc2ncccc2c1OCc1c(Cl)cccc1Cl	ALOX12 inh 40µM
O=C1C=C(Nc2cccc(Cl)c2)CC2(CCCCC2)C1	none (no result: gsp agonist, FUS yeast rescue, Mito fusion act, gsp antagonist)
O=C(/C=C/c1ccc(Cl)cc1)c1cc2ccccc2oc1=O	none (no result: gsp agonist, FUS yeast rescue, Mito fusion act, gsp antagonist)
CNc1c(NC(=O)Nc2ccc(F)cc2)c(=O)oc2ccccc12	ALOX12 inh 10µM (no result: gsp agonist, FUS yeast rescue, Mito fusion act, gsp antagonist)
O=C(NCC1CC1)c1cccc(OC2CN(Cc3ccc(F)cc3F)C2)c1	ALOX12 inh 25µM (no result: gsp agonist, FUS yeast rescue, Mito fusion act, gsp antagonist)
